Assay results: PubChem BioAssay AID588456 (National Center for Advancing Translational Sciences (NCATS), 2011)
About 55 (0.01%) of roughly 390,000 compounds were called active. Calls come from the whole dose curve; as a rule, active = well fitted inhibition curve with a large enough effect; inconclusive = small, poorly fitted or top-dose-only effect; inactive = no such curve, though single readings can be large or run the other way. The list is a sample of the results.

Biological target: Thioredoxin reductase 1, cytoplasmic (Rattus norvegicus) (UniProt O89049)
Experiment: qHTS Assay for Substrates of Mammalian Selenoprotein Thioredoxin Reductase 1 (TrxR1): qHTS; note: nearly all actives have a fitted effect of over 50% in size
Conditions: purified TrxR1 substrate turnover, NADPH consumption readout; series mostly up to 114 µM
Source text: The selenoprotein thioredoxin reductase (TrxR; EC 1.8.1.9) is a FAD containing homodimeric pyridine nucleotide-disulfide oxidoreductase with many cellular roles. Together with NADPH and its prime substrate thioredoxin (Trx), the enzyme forms the core of the Trx system. The mammalian Trx system exerts a wide spectrum of functions including redox regulation, antioxidant defense, regulation of transcription factors as well as support of cell growth and replication. Many of these functions involve the reduction of Trx, which may subsequently reduce a number of different substrates including ribonucleotide reductase, peroxiredoxins or NFkB. Mammalian TrxR itself also has a broad substrate specificity, reducing both protein and non-protein substrates, including low molecular weight compounds such as dehydroascorbate, lipoic acid, ubiquinone, and juglone. In addition, several drugs in clinical use for anticancer treatment are indeed known to target TrxR1.
This BioAssay is a validation of an NADPH fluorescence-based, dual-purpose qHTS rTrxR1 assay designed to find potential inhibitors and substrates of rTrxR1. For this particular BioAssay, actives are potential substrate. See related BioAssay for inhibition data deposition.
NIH Molecular Libraries Probe Production Network [MLPCN]
NIH Chemical Genomics Center [NCGC]
Assay Provider: Elias Arner, Karolinska Institute
Assay protocol: 2 uL of reagents (buffer in column 4 as negative control and 90 nM rTrxR1 in columns 1-3 and 5-48) were dispensed into Greiner black solid-bottom 1,536-well assay plates, followed by 1 uL of NADPH (400 uM final concentration) to each well. The plates were centrifuged at 1000 rpm for 15 seconds and subsequently incubated for 5 min at room temperature (~22 deg C) to allow for rTrxR1 reduction. Compounds (23 nL) were then transferred via Kalypsys pin tool equipped with 1536-pin array (10 nL slotted pins, V&P Scientific, San Diego, CA). In addition, a duplicate 2-fold serial dilution of the control compounds auranofin, a known gold-based TrxR1 inhibitor, and juglone (5-hydroxy-1,4-naphthoquinone), a natural TrxR1 substrate, were pin-transferred to columns 2 and 3, respectively. After incubation for 15 min at room temperature (~22 deg C), 1 uL of selenite (400 uM final concentration) were dispensed to each well. The plate was immediately transferred to a ViewLux high-throughput CCD imager (PerkinElmer), wherein kinetic measurements of NADPH fluorescence (Ex 340 nm, Em 450 nm) were acquired (8 minute kinetic read, see Table 1). Read 1 was utilized to assess the capacity of a compound to serve as an rTrxR1 substrate, i.e. a decrease in NADPH fluorescence compared to the no-compound background is an indication of a substrate behavior for that particular compound. For inhibitory activity of a compound, delta values, computed as the difference in fluorescence intensity between the first and last reads of an 8-minute time kinetic window, were used. All reagents were diluted in an assay buffer consisting of 50 mM Tris-HCl, pH 7.5, 2 mM EDTA, and 0.01% Tween-20.
Throughout the screen, reagent bottle and all liquid lines were made light-tight to minimize reagent degradation. All screening operations were performed on a fully integrated robotic system (Kalypsys, San Diego, CA) containing one RX-130 and two RX-90 anthropomorphic robotic arms (Staubli, Duncan, SC). Library plates were screened starting from the lowest and proceeding to the highest concentration, and a 'double-pinning' step of the highest concentration was required to access higher concentrations of compounds. Vehicle-only plates, with DMSO being pin-transferred to the columns 5-48, were inserted uniformly at the beginning and the end of each library in order to monitor and record any shifts in the background, which can be affected by reagent dispensers or loss in enzyme activity over time. […]
% is set by controls: 0 for no effect and ±100 for the full control effect.

Chain of Thioredoxin reductase 1, cytoplasmic (Rattus norvegicus) (O89049 whole entry, looked up): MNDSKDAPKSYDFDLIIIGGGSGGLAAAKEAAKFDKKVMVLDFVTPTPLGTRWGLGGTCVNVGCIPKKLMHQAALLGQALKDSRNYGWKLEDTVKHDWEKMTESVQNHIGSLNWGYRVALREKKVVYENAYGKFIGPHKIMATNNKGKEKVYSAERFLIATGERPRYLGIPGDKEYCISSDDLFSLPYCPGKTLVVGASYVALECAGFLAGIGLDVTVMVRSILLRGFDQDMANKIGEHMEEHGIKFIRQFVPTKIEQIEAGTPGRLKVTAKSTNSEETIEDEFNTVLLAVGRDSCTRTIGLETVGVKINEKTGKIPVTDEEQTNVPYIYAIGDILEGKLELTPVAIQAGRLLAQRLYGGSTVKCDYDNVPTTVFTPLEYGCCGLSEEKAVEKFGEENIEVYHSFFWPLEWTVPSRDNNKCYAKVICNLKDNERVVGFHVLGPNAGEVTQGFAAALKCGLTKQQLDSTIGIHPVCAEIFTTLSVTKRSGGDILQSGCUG

Activity change, negative = substrate turnover, inactive:
O=[N+]([O-])c1ccc(S(=O)(=O)N2CCN(c3nc(-c4ccccc4)nc4ccccc34)CC2)cc1
Cc1cccc(-n2ccnc2SCC(=O)Nc2cc(C(F)(F)F)ccc2Cl)c1
CN1CCN(/[N+]([O-])=N/Oc2ccc([N+](=O)[O-])cc2[N+](=O)[O-])CC1
COc1cc2nc(N3CCCN(C)CC3)nc(NC(C)C)c2cc1OC
CN(N=O)c1ccc(C=C2c3ccccc3-c3ccccc32)cc1
COc1ccc(-c2nc(=N)sn2-c2ccccc2)cc1
CN(C)c1ccc(/C=C/c2c3ccccc3nc3ccccc23)cc1
CN(C)c1cc2c(Nc3ccc4c(cnn4Cc4ccccc4)c3)ncnc2cn1
CC(C)(C)n1ncc2c(=O)n(Cc3ccc(C(=O)c4ccccc4)cc3)cnc21
CC(C)(C)OC(=O)N(Cc1ccco1)S(=O)(=O)c1ccccc1Br
CC(=O)c1ccc[n+](C(C)CCC(C)[n+]2cccc(C(C)=O)c2)c1 (stereo not drawn) 4.01% [at 0.0914 µM]
CCOc1ccc(CCNC(=O)c2csc3c2CCCCC3)cc1
CN(C(=N)N)c1ccc(/C=C2\C=Cc3ccccc32)cc1
Cc1cccc(-n2ncc(C(=O)N3CCc4ccccc4C3)c2C2CCN(C(=O)OC(C)(C)C)CC2)c1
Cc1cccc(NC(=O)CSc2nc3c(oc4ccccc43)c(=O)n2-c2ccc(F)cc2)c1
COc1cc(CNCCSc2nnnn2C)ccc1OCc1c(F)cccc1Cl 7.47% [at 11.4 µM]
CC1(C)Cc2ccccc2-c2c[nH]c(=O)n21
O=C(c1ccc2c(=O)n(Cc3ccco3)c(=S)[nH]c2c1)N1CCCC1
N#Cc1ccc[n+](CC(=O)c2ccc(F)cc2)c1
Nc1ncnc2nnsc12 7.52% [at 0.0914 µM]
Oc1ccc(Br)cc1C1C=C(c2ccc3c(c2)OCO3)NC(c2ccc(Cl)cc2)N1 (stereo not drawn) 6.51% [at 0.0914 µM]
COc1cc(CN(CC2CCCO2)C(=O)c2ccccc2F)cc(OC)c1OC (stereo not drawn)
ClC/C=C/C[n+]1ccccc1Cl
CCOC(=O)c1c(C)oc2ccc(N(C(=O)c3ccncc3)S(=O)(=O)c3ccc(CC)cc3)cc12
CCCCC(CCCC)c1ccc(C=Nc2ccc(/C=C/c3ccnc4ccccc34)cc2)cc1
COc1cc(OC)c(/C=C/c2ccnc3ccccc23)c(OC)c1
CCOC(=O)c1cccc(NC(=O)c2cc(S(=O)(=O)N3CCCC(C)C3)cn2C)c1 (stereo not drawn)
O=C(Nc1ccccc1)c1ccccc1OCc1ccccc1
